# Values without a mark were called inactive. Records with an inconclusive call do not appear. Where a call stands in place of a potency, no number is given. Calls of active or inactive are those of the source. Unless noted, calls come from the whole dose curve; as a rule, active = well fitted curve in the direction sought with a large enough effect in the repeat runs; inconclusive = weak or mixed curves; inactive = no such curve, though single readings can be large; an effect the other way counts as inactive or inconclusive.
# Columns and labels:
# [1] = qHTS assay to identify small molecule agonists of the estrogen related receptor (ERR) signaling pathway from Tox21 library (AID 1224849; calls by dose curve; note: nearly all actives have a fitted effect of over 15% in size)
# Summary of the method: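 Six hours post-seeding at 37 C/5% CO2, ERR cells receive DMSO-solubilised compounds; after 18 h at 37 C, ONE-Glo reagent is applied and luminescence recorded.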
# [2] = qHTS RealTime-Glo MT Cell Viability Assay in HepG2 cells - 24 hour (AID 1224867); note: nearly all actives have a fitted effect of over 50% in size
# Summary of the method: (§1)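 HepG2 suspension premixed with RealTime-Glo reagents is plated at 600 cells per well and left 5 h at 37 C/5% CO2. Compounds in DMSO then go in, and bioluminescence reflecting viable cell number is recorded over 40 h.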
# [3] = qHTS RealTime-Glo MT Cell Viability Assay in HEK293 cells - 32 hour (AID 1224868); note: top concentration of the series differs between compounds; nearly all actives have a fitted effect of over 50% in size
# Summary of the method: (§2)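 Reads taken at 0, 8, 16, 24, 32 and 40 h from the same wells. HEK293 cells (600/well) carried RealTime-Glo reagents from seeding, with compound added after a 5 h settle at 37 C.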
# [4] = A CellTox Green Cytotoxicity Assay to monitor cytotoxicity in HEK293 cells - 0 hour (AID 1224869); note: nearly all actives have a fitted effect of over 50% in size
# Summary of the method: (§3)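 Seeding of HEK293 cells together with cytotoxicity dye preceded a 5 h incubation at 37 C/5% CO2. Test compounds in DMSO were then added and fluorescence monitored across 40 h.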
# [5] = qHTS RealTime-Glo MT Cell Viability Assay in HepG2 cells - 40 hour (AID 1224870); note: nearly all actives have a fitted effect of over 50% in size
# Summary of the method: (§4)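 Real-time viability: cells seeded at 600 per well together with NanoLuc and cell-permeant prosubstrate, compounds added after 5 h incubation. Luminescence tracked at 0, 8, 16, 24, 32 and 40 h of exposure.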
# [6] = A CellTox Green Cytotoxicity Assay to monitor cytotoxicity in HEK293 cells - 40 hour (AID 1224871); note: nearly all actives have a fitted effect of over 45% in size
# Summary of the method: as §3
# [7] = qHTS RealTime-Glo MT Cell Viability Assay in HEK293 cells - 16 hour (AID 1224872)
# Summary of the method: as §2
# [8] = qHTS RealTime-Glo MT Cell Viability Assay in HEK293 cells - 40 hour (AID 1224874); details: RealTime-Glo luminescence; max response: hits give low values; note: nearly all actives have a fitted effect of over 50% in size
# Summary of the method: (§5)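 Tox21 screen in HEK293 using RealTime-Glo MT chemistry, with cells and reagent co-dispensed. Luminescence proportional to viable cell number was captured at intervals during 40 h compound exposure at 37 C.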
# [9] = A CellTox Green Cytotoxicity Assay to monitor cytotoxicity in HEK293 cells - 24 hour (AID 1224875); note: series mostly up to about 77 µM; nearly all actives have a fitted effect of over 45% in size
# Summary of the method: as §3
# [10] = A CellTox Green Cytotoxicity Assay to monitor cytotoxicity in HepG2 cells - 16 hour (AID 1224876); note: nearly all actives have a fitted effect of over 45% in size
# Summary of the method: (§6)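 Nonlytic assay: viable cells exclude the dye, so fluorescence scales with cell death. HepG2 at 600 cells/well, compounds added after 5 h, signal read across 40 h.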
# [11] = A CellTox Green Cytotoxicity Assay to monitor cytotoxicity in HepG2 cells - 24 hour (AID 1224878); note: nearly all actives have a fitted effect of over 45% in size
# Summary of the method: as §6
# [12] = A CellTox Green Cytotoxicity Assay to monitor cytotoxicity in HepG2 cells - 40 hour (AID 1224879); note: nearly all actives have a fitted effect of over 40% in size
# Summary of the method: as §6
# [13] = qHTS RealTime-Glo MT Cell Viability Assay in HEK293 cells - 0 hour (AID 1224880)
# Summary of the method: as §5
# [14] = A CellTox Green Cytotoxicity Assay to monitor cytotoxicity in HEK293 cells - 32 hour (AID 1224881); note: nearly all actives have a fitted effect of over 40% in size
# Summary of the method: as §3
# [15] = A CellTox Green Cytotoxicity Assay to monitor cytotoxicity in HepG2 cells - 0 hour (AID 1224882); note: nearly all actives have a fitted effect of over 35% in size
# Summary of the method: as §6
# [16] = A CellTox Green Cytotoxicity Assay to monitor cytotoxicity in HepG2 cells - 32 hour (AID 1224883); note: nearly all actives have a fitted effect of over 50% in size
# Summary of the method: as §6
# [17] = A CellTox Green Cytotoxicity Assay to monitor cytotoxicity in HEK293 cells - 8 hour (AID 1224884); note: nearly all actives have a fitted effect of over 35% in size; note: potency is the fitted concentration of half-maximal effect
# Summary of the method: as §3
# [18] = qHTS RealTime-Glo MT Cell Viability Assay in HepG2 cells - 16 hour (AID 1224885); note: nearly all actives have a fitted effect of over 50% in size
# Summary of the method: as §1
# [19] = qHTS RealTime-Glo MT Cell Viability Assay in HepG2 cells - 8 hour (AID 1224873); note: nearly all actives have a fitted effect of over 55% in size
# Summary of the method: as §4
# [20] = qHTS RealTime-Glo MT Cell Viability Assay in HepG2 cells - 32 hour (AID 1224877); note: nearly all actives have a fitted effect of over 55% in size
# Summary of the method: as §1
Structure (SMILES),outcome [1],outcome [2],Potency [3],Potency [4],outcome [5],Potency [6],Potency [7],max response [8],Potency [9],Potency [10],Potency [11],Potency [12],outcome [13],Potency [14],Potency [15],Potency [16],Potency [17],outcome [18],outcome [19],outcome [20]
Cc1ncc([N+](=O)[O-])n1CC(O)CCl (centres undefined),inactive,inactive,inactive,inactive,inactive,inactive,inactive,3.64%,inactive,inactive,inactive,inactive,inactive,inactive,inactive,inactive,inactive,inactive,,
Cc1c(C(C)C)c(=O)n(-c2ccccc2)n1C,inactive,inactive,inactive,inactive,inactive,inactive,inactive,3.94%,inactive,inactive,inactive,inactive,inactive,inactive,inactive,inactive,inactive,inactive,inactive,inactive
O=C1c2ccccc2-c2ccccc21,inactive,inactive,inactive,inactive,inactive,inactive,inactive,1.19%,inactive,inactive,inactive,inactive,inactive,inactive,inactive,inactive,inactive,inactive,inactive,inactive
CC(C)(CO)[C@@H](O)C(=O)NCCCO,inactive,inactive,inactive,inactive,inactive,inactive,inactive,4%,inactive,,inactive,inactive,inactive,inactive,inactive,inactive,inactive,inactive,inactive,inactive
O=C(O)c1ccc(OCCN2CCCCC2)cc1,inactive,inactive,inactive,inactive,inactive,inactive,inactive,5.16%,inactive,inactive,inactive,inactive,inactive,inactive,inactive,inactive,inactive,inactive,,inactive
CC(=O)c1ccc2c(c1)CCCC2,inactive,inactive,inactive,inactive,inactive,inactive,inactive,-1.61%,inactive,inactive,inactive,,inactive,inactive,inactive,inactive,inactive,,inactive,inactive
C1CCN2C[C@@H]3C[C@@H](CN4CCCC[C@@H]34)[C@H]2C1,inactive,inactive,inactive,inactive,inactive,,inactive,1.31%,inactive,inactive,inactive,inactive,inactive,inactive,inactive,inactive,inactive,inactive,inactive,inactive
CC(Cl)COP(=O)(OCC(C)Cl)OCC(C)Cl (centres undefined),inactive,inactive,inactive,inactive,inactive,inactive,inactive,-0.188%,inactive,inactive,inactive,inactive,inactive,inactive,inactive,inactive,inactive,inactive,inactive,inactive
CCCOCCOCCOCCO,inactive,inactive,inactive,inactive,inactive,inactive,inactive,-22.3%,inactive,inactive,inactive,inactive,inactive,inactive,inactive,inactive,inactive,inactive,,inactive
CC(C)(C)NCCO,inactive,inactive,inactive,inactive,inactive,inactive,inactive,6.71%,inactive,inactive,inactive,inactive,inactive,inactive,inactive,inactive,,inactive,inactive,inactive
C=CCOc1c(Br)cc(Br)cc1Br,inactive,inactive,inactive,inactive,inactive,inactive,inactive,2.02%,inactive,,,inactive,inactive,inactive,inactive,inactive,inactive,inactive,inactive,inactive
NS(=O)(=O)c1ccccc1OC(F)(F)F,inactive,inactive,inactive,inactive,inactive,inactive,inactive,6.21%,inactive,inactive,inactive,inactive,,inactive,inactive,inactive,inactive,inactive,inactive,inactive
CCCCCCCCC(=O)OCC,inactive,inactive,inactive,inactive,inactive,inactive,inactive,9.15%,inactive,inactive,inactive,inactive,inactive,inactive,inactive,inactive,inactive,inactive,inactive,inactive
CC(C)COC(=O)COc1ccc(Cl)cc1Cl,inactive,inactive,inactive,inactive,inactive,inactive,inactive,6.46%,inactive,inactive,inactive,inactive,inactive,inactive,,inactive,43.6 µM (active),inactive,inactive,inactive
C=CCOc1c(Br)cc(C(C)(C)c2cc(Br)c(OCC=C)c(Br)c2)cc1Br,inactive,inactive,inactive,inactive,inactive,inactive,inactive,14.4%,inactive,inactive,inactive,inactive,inactive,inactive,inactive,inactive,inactive,inactive,,inactive
CCCCOC(=O)C(=O)OCCCC,inactive,inactive,inactive,inactive,inactive,inactive,inactive,0.934%,inactive,inactive,inactive,inactive,inactive,inactive,inactive,inactive,inactive,inactive,inactive,inactive
CCC(C)(C)C1CCC(=O)CC1,inactive,inactive,inactive,inactive,inactive,inactive,inactive,7.65%,inactive,inactive,inactive,inactive,inactive,inactive,,inactive,inactive,inactive,inactive,inactive
O=C(O)CCNC(=O)c1ccccc1,inactive,inactive,inactive,inactive,inactive,inactive,inactive,-0.231%,inactive,,inactive,,inactive,inactive,inactive,inactive,inactive,,inactive,
CC(=O)OCCCc1ccccc1,inactive,inactive,inactive,inactive,inactive,inactive,inactive,4.03%,inactive,,,inactive,,inactive,inactive,inactive,inactive,,,
CN(C)CCOCCN(C)CCO,inactive,inactive,inactive,inactive,inactive,inactive,inactive,-7.32%,inactive,inactive,inactive,inactive,inactive,inactive,inactive,inactive,inactive,inactive,inactive,inactive
C=CCOC(=O)c1ccc(C(=O)OCC=C)c(C(=O)OCC=C)c1,inactive,inactive,inactive,inactive,inactive,inactive,inactive,4.3%,inactive,inactive,inactive,inactive,inactive,inactive,,inactive,inactive,,inactive,inactive
FC(F)(F)c1ccc(Cl)cc1Cl,inactive,inactive,inactive,inactive,inactive,inactive,inactive,6.78%,inactive,inactive,,inactive,inactive,inactive,inactive,inactive,inactive,inactive,,inactive
c1ccccc1,inactive,inactive,inactive,inactive,inactive,inactive,inactive,-3.11%,inactive,inactive,inactive,inactive,inactive,inactive,inactive,inactive,inactive,inactive,,inactive
CC(C)C(=O)Nc1cccc(C(F)(F)F)c1,inactive,inactive,inactive,inactive,inactive,inactive,inactive,-2.33%,inactive,inactive,inactive,,inactive,inactive,inactive,inactive,inactive,,inactive,inactive
CCC1COC(=O)O1 (centres undefined),inactive,inactive,inactive,inactive,inactive,inactive,inactive,-0.285%,inactive,inactive,,inactive,inactive,inactive,inactive,inactive,inactive,inactive,inactive,inactive
CCCCCCCCCOCC1CO1 (centres undefined),inactive,inactive,inactive,inactive,inactive,inactive,inactive,,inactive,inactive,,inactive,inactive,inactive,inactive,inactive,inactive,inactive,inactive,inactive
C=C(C)C(=O)OCCCCCCOC(=O)C(=C)C,inactive,inactive,inactive,inactive,inactive,inactive,inactive,6.48%,inactive,inactive,inactive,inactive,inactive,inactive,inactive,inactive,inactive,inactive,,inactive

# From PubChem BioAssay (Tox21)
